Peg3 prom inh: reduces Peg3 promoter-driven luciferase expression in HeLa; HeLa PEG-Prom luciferase reporter, luminescence, overnight; inhibition, % at 20 µM; hit rate 1.7% among 360,000; AID 588405;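 active = inhibition of at least 50% at 20 µM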
Shn3 3UTR inh: Schnurri-3 reporter inhibition in Clone20 osteoblasts. Clone20 osteoblast Shn3 3'UTR firefly luciferase, 24 h. inhibition, % at 12.5 µM. hit rate 0.52% among 360,000. AID 588674;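 active = mean inhibition of at least 75% with every replicate also reaching 75%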;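 note: 0% = median of neutral control wells and 100% = pilot-screen positive control compound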
KKLEB tox: counter-screen for CF NF-kB inhibitors: cytotoxicity; KKLEB CF airway cells viability, ATPlite luminescence, overnight; hits give low values; cells stimulated with P. aeruginosa culture filtrate; activity change (cytotoxicity), % at 5 µM; hit rate 0.36% among 360,000;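 active = corrected activity change at or below -50% at 5 µM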
CF NFkB block: inhibitors of cystic fibrosis induced NF-kB; hit rate 0.86% among 360,000; inhibition, % at 5 µM; KKLEB NF-kB-GFP reporter, PAF-induced, GFP fluorescence overnight; AID 588850;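 active = at least 50% inhibition at 5 µM, scaled per plate between neutral and stimulator controls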;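 note: PAF is a Pseudomonas aeruginosa culture filtrate used as stimulus; plate controls were PAF-stimulated DMSO wells for no effect and unstimulated DMSO wells for full effect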
HIF-2a inh: blocks HIF-2a reporter activity; hit rate 0.72% among 360,000; 786-0 RCC cells HIF-2a reporter, luciferase luminescence, overnight; inhibition, % at 18.8 µM;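 active = inhibition of the luminescence signal of 40% or more relative to plate controls, in a single-dose primary screen at 18.75 µM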
CF NFkB inh conf: confirmation of cystic fibrosis induced NF-kB inhibitors | shares compounds with CF NFkB block | KKLEB CF airway cells, PAF-induced NF-kB-GFP fluorescence, overnight | inhibition, % at 5 µM | hit rate 64% among 1,300 | AID 602472; in the data active = inhibition above about 40%;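 note: stimulus PAF is a Pseudomonas aeruginosa filtrate and not platelet activating factor; plate controls were DMSO wells with stimulus for no effect and unstimulated DMSO wells for full effect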
An asterisk follows results filed as active; x = not tested or not shown. In the library only some 2.6% were active in any assay of this set; here they are far more common.

SMILES	Peg3 prom inh	Shn3 3UTR inh	KKLEB tox	CF NFkB block	HIF-2a inh	CF NFkB inh conf
Cc1nn(-c2cccc(Cl)c2)c2nc(C(F)(F)F)[nH]c(=O)c12	41.7	-15.5	-1.1	53.7*	-0.9	44.1*
Cc1ccc(NS(=O)(=O)c2ccc3c(c2)CCN3C(=O)CCC(=O)O)cc1Cl	11.6	-18.1	11.7	1.8	14.4	x
CCCc1nnc(NC(=O)c2nc(S(=O)(=O)Cc3ccc(C)cc3)ncc2Cl)s1	102.8*	91.3*	-32.9	90.5*	-0.9	91.2*
CCCCC(=O)/C=C/n1c(=S)oc2ccccc21	100.6*	-46.6	-36.3	90.2*	-43.3	-142.9
COc1cc(C2c3cc4c(cc3C(O)C3COCC23)OCO4)cc(OC)c1OC (stereo unspecified)	10.3	-3.2	-12.1	17.6	12.2	x
O=C(Nc1ccc2c(c1)OCCO2)c1cc(-c2ccccn2)nc2ccc(Br)cc12	8.6	22.7	-32.5	61.6*	6.7	56.4*
CC(C)(C)c1ccc(OCCNC(=S)NC(=O)c2cccnc2)cc1	1.4	4.5	-4.9	2.9	14.0	x
COc1ccc(CCNC(=O)Cc2ccc(NC3=NC4CS(=O)(=O)CC4S3)cc2)c(OC)c1 (stereo unspecified)	8.3	-1.9	-8.4	22.5	5.5	x
O=[N+]([O-])c1cc(S(=O)(=O)NCCN2CCOCC2)ccc1Cl	21.1	-3.4	2.0	2.5	-5.8	x
O=C(Nc1ccc(F)cc1)c1nc[nH]c1C(=O)Nc1ccc([N+](=O)[O-])cc1	3.7	9.9	-29.1	22.2	14.4	x
COc1ccccc1Cn1c(=O)c2ccccc2n2c(Sc3ncnc4sccc34)nnc12	26.4	57.6	-30.9	72.1*	23.8	48.1*
O=C(CCc1ccccc1)NNC(=S)Nc1ccc(F)cc1	5.4	24.9	6.1	-3.6	-11.4	x
Cc1ccc(-c2nc3ccccc3[nH]2)cc1NC(=O)c1ccco1	-136.7	-21.3	3.6	6.4	-120.1	x
O=S(=O)(c1ccc(F)cc1)N1CCCN(c2nccc(C(F)(F)F)n2)CC1	6.2	-16.6	12.2	-2.5	19.6	x
CC1CCc2c(sc3ncnc(N4CCOCC4)c23)C1 (stereo unspecified)	17.2	-9.4	-29.5	66.2*	20.4	62.8*
CCC(=O)Nc1nc(C)c(-c2csc(Nc3cccc(O)c3)n2)s1	-58.6	38.4	-3.9	61.6*	-50.0	86.9*
c1ccc(N2CCN(c3ncnc4sc5c(c34)CCC5)CC2)cc1	5.4	27.8	5.1	58.8*	-1.5	42.3*
COc1cccc(-c2ccc3ncnc(NCc4cccc(C)c4)c3c2)c1	18.5	9.3	-7.9	69.0*	23.5	62.2*
CC(C)c1nc2n[nH]c(N)c2c2c1CCCC2	-7.2	-4.0	-7.9	50.1*	16.3	31.5
CCN1CCN(c2cc3c(cc2F)c(=O)c(S(=O)(=O)c2ccccc2)cn3C)CC1	5.1	-11.0	3.1	-5.3	3.2	x
Cc1ccc(CN(Cc2ccccn2)C(=O)Nc2c(F)cccc2F)cc1	11.6	3.6	-3.1	0.1	19.6	x
CCn1c(SC)nc2cc(S(=O)(=O)N3CCCCC3)ccc21	-12.4	0.3	-8.4	52.5*	14.6	41.2*
Cc1ccn2c(=O)nc(SCC(=O)N3N=C(c4cccs4)CC3c3ccc(F)cc3)nc2c1 (stereo unspecified)	34.8	6.5	-6.0	12.9	18.1	x
Cc1ncc(CO)c2c1Oc1nc(-c3ccccc3F)nc(SCC(=O)N(C)c3ccccc3)c1C2	85.1*	26.5	-27.9	94.3*	24.9	95.7*
CC1CCc2sc3ncnc(N4CCOCC4)c3c2C1 (stereo unspecified)	20.2	19.4	-19.7	50.8*	29.1	57.4*
C/C(=C/Cc1c(O)cc2oc(C)cc(=O)c2c1O)COC1OC(CO)C(O)C(O)C1O (stereo unspecified)	9.4	-2.1	-12.8	20.2	4.5	x
COc1cc(NC(=O)c2ccccc2)ccc1NC(=O)c1cc2ccccc2o1	28.6	46.1	-15.4	26.6	-3.8	x
Oc1cc2c(cc1C(c1ccc(Br)cc1)N1CCCC1)OCO2 (stereo unspecified)	5.9	-1.3	-20.9	53.3*	10.3	33.1
Cc1nn(-c2ccccc2)c2c1C(c1ccc(O)c(O)c1)N1C(=N2)C(Nc2ccccc2)=Nc2ccccc21 (stereo unspecified)	21.4	-3.7	-0.5	-11.8	18.4	x
Cc1nc(C)c(-c2csc(Nc3cccc(O)c3)n2)s1	-245.1	-5.0	9.0	-24.9	-275.8	x

High-throughput results from PubChem.
